Test [1] is described as follows: ACEA_ER_80hr: ACEA Biosciences xCELLigence Real-Time Cell Analysis on Estrogen Receptor Agonism for Proliferation (AID 2282667; active = hit-call score of the fitted dose curve at least 0.9, where 1 is the maximum). The following applies: T47D proliferation, impedance (xCELLigence), 80 h. A digest of the protocol: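 T-47D cells monitored by electrical impedance (xCELLigence) with compound present throughout; 80 h timepoint, positive-direction fitting versus DMSO. Eight-point 1:4 dilutions from 100 uM final, duplicate plates.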

Test [2] can be described thus: APR_HepG2_CellCycleArrest_24hr: Apredica 24-hour HepG2 Assay for Cell Cycle Arrest (AID 2282905).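 Note: cell cycle arrest scored as ratio of 2N to 4N nuclear DNA content.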 Particulars: imaging, actives raise or lower the signal. A digest of the protocol: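 After 24 h exposure at 0.39–200 uM in 0.5% DMSO, fixed cells received Hoechst 33342 staining. Imaging quantified per-nucleus DNA content; gain or loss fitted against DMSO controls.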
The nature of test [3]: APR_HepG2_NuclearSize_24hr: Apredica 24-hour HepG2 Assay for Nuclear Size (AID 2282907). Particulars: high-content imaging, actives raise or lower the signal. A digest of the protocol:
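Nuclear size from Hoechst 33342-stained, formaldehyde-fixed HepG2 nuclei imaged by high-content microscopy, after 24 h dosing at ten concentrations from 0.39 to 200 uM in 0.5% DMSO; gain or loss relative to DMSO baseline.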

A short description of test [4]: APR_HepG2_CellLoss_24hr: Apredica 24-hour HepG2 Assay for Cell Loss (AID 2282908).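 For AC50: fit in both directions so a hit may be cell loss or gain.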 Particulars: high-content imaging. The gist of the method:
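Nuclei stained with Hoechst 33342 after formaldehyde fixation (3.7%) were imaged at 20x to count cells. Exposure lasted 24 hr, at ten concentrations from 0.39 to 200 uM in duplicate, with 0.5% v/v DMSO. Fit bidirectional, relative to DMSO.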

The nature of test [5]: APR_HepG2_MicrotubuleCSK_24hr: Apredica 24-hour HepG2 Assay for Microtubule CSK Stabilty (AID 2282909). The following applies: HepG2 microtubule cytoskeleton imaging, actives raise or lower the signal. A digest of the protocol: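 Fixed HepG2 cells were stained for alpha-tubulin and imaged after 24 hr exposure to ten concentrations spanning 0.39–200 uM in 0.5% DMSO. Signal change was fitted in both directions relative to DMSO; taxol was the positive control.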

Test [6] can be described thus: APR_HepG2_MitoticArrest_24hr: Apredica 24-hour HepG2 Assay for Mitotic Arrest (AID 2282910). The following applies: high-content imaging, actives raise or lower the signal. The gist of the method:
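High-content imaging of fixed HepG2 cells labeled with Hoechst 33342 and anti-phospho-histone H3, after 24 h treatment. Ten concentrations 0.39 to 200 uM in duplicate, final DMSO 0.5%; changes fitted both directions relative to DMSO.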

Test [7] in a line: APR_HepG2_MitoMembPot_24hr: Apredica 24-hour HepG2 Assay for Mitochondrial Membrane Potential (AID 2282911). Particulars: imaging, actives raise or lower the signal. The gist of the method:
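HepG2 cells exposed 24 h to 0.39–200 uM compounds in duplicate, 0.5% v/v DMSO final. MitoTracker Red CMXRos 250 nM loaded 30 min before formaldehyde fixation; high-content imaging at 20x, bidirectional fit versus DMSO.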

Test [8] is described as follows: APR_HepG2_MitoMass_24hr: Apredica 24-hour HepG2 Assay for Mitochondrial Mass (AID 2282912). Particulars: high-content imaging, actives raise or lower the signal. The gist of the method: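 Endpoint is MitoTracker Red CMXRos (250 nM, 30 min, pre-fixation) intensity from 20x high-content imaging, nuclei located by Hoechst. Human HepG2 cells received ten concentrations from 0.39 to 200 uM in 0.5% DMSO for 24 hr, duplicate wells. Bidirectional fit relative to DMSO.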

Test [9] in a line: APR_HepG2_CellCycleArrest_72hr: Apredica 72-hour HepG2 Assay for Cell Cycle Arrest (AID 2282914). The following applies: high-content imaging, actives raise or lower the signal. A digest of the protocol:
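HepG2 cells exposed 72 h in duplicate to 0.39–200 uM compound, 0.5% DMSO final. Formaldehyde-fixed, Hoechst 33342-stained nuclei imaged at 20x, six fields per well; DNA content per valid cell quantified by cell-cycle image analysis, bidirectional fit versus DMSO.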

Test [10] can be described thus: APR_HepG2_CellLoss_72hr: Apredica 72-hour HepG2 Assay for Cell Loss (AID 2282915). Particulars: high-content imaging. The gist of the method: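 Cell number comes from Hoechst 33342-labelled nuclei, imaged at 20x after 3.7% formaldehyde fixation. Dosing was 0.39–200 uM, ten concentrations in duplicate, 0.5% DMSO final, for 72 h. Bidirectional fit relative to DMSO baseline.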

Test [11] in a line: APR_HepG2_P-H2AX_72hr: Apredica 72-hour HepG2 Assay for H2AX Phosphorylation (AID 2282916).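 Note: phospho-histone H2A.x immunostain intensity per cell marking DNA damage.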 The following applies: imaging, actives raise or lower the signal. The gist of the method:
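Phospho-histone H2A.x immunofluorescence, multiplexed with Hoechst and c-Jun, quantified by high-content imaging. Compounds applied to HepG2 for 72 h across ten concentrations (0.39–200 uM, 0.5% DMSO), in duplicate; DMSO baseline.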

A short description of test [12]: APR_HepG2_MitoMembPot_72hr: Apredica 72-hour HepG2 Assay for Mitochondrial Membrane Potential (AID 2282917). Particulars: imaging, actives raise or lower the signal. The gist of the method:
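Membrane potential read by MitoTracker Red CMXRos (250 nM, 30 min, pre-fixation) fluorescence imaging of HepG2 after 72 hr exposure. Ten concentrations, 0.39–200 uM, duplicate wells, 0.5% DMSO; fitted in both directions against DMSO baseline.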

Test [13] in a line: APR_HepG2_MitoticArrest_72hr: Apredica 72-hour HepG2 Assay for Mitotic Arrest (AID 2282918). Particulars: high-content imaging, actives raise or lower the signal. The gist of the method:
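HepG2 cells treated 72 h at 0.39–200 uM, 0.5% DMSO final; formaldehyde-fixed, stained with Hoechst 33342 and phospho-histone H3 antibody, imaged by high-content fluorescence; bidirectional fit versus DMSO.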

Test [14] in a line: APR_HepG2_MicrotubuleCSK_72hr: Apredica 72-hour HepG2 Assay for Microtubule CSK Stabilty (AID 2282919). The following applies: HepG2 microtubule cytoskeleton, high-content imaging, actives raise or lower the signal. A digest of the protocol: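 High-content imaging of alpha-tubulin staining in fixed HepG2 cells after 72 hr treatment with ten concentrations from 0.39 to 200 uM (0.5% DMSO). Fitting was bidirectional against DMSO; taxol served as positive control.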

The nature of test [15]: APR_HepG2_P-H2AX_24hr: Apredica 24-hour HepG2 Assay for H2AX Phosphorylation (AID 2282920). Particulars: high-content imaging, actives raise or lower the signal. The gist of the method: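 HepG2 cells dosed 24 h at 0.39–200 uM (10 points, duplicate, 0.5% DMSO final). Formaldehyde-fixed and permeabilized, then immunostained for phospho-H2A.x with Hoechst. Fluorescence quantified by high-content imaging, fitted bidirectionally versus DMSO.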

The nature of test [16]: APR_HepG2_StressKinase_72hr: Apredica 72-hour HepG2 Assay for Stress Kinase (AID 2282921). The following applies: HepG2 stress kinase (phospho-c-Jun) imaging, actives raise or lower the signal. The gist of the method: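 Stress kinase signal is phospho-c-Jun immunofluorescence (1:500 primary, Cy3 secondary) in fixed, permeabilized human HepG2 cells imaged at 20x. Exposure lasted 72 hr over ten concentrations from 0.39 to 200 uM, 0.5% DMSO, in duplicate. Bidirectional fit versus DMSO.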

Test [17] can be described thus: APR_HepG2_StressKinase_24hr: Apredica 24-hour HepG2 Assay for Stress Kinase (AID 2282922). The following applies: HepG2 stress kinase (phospho-c-Jun) imaging, actives raise or lower the signal. The gist of the method:
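High-content imaging of phospho-c-Jun immunofluorescence in fixed, permeabilized HepG2 cells after 24 h dosing. Ten concentrations, 0.39 to 200 uM, run in duplicate at 0.5% v/v DMSO; gain or loss of signal versus DMSO.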

Test [18] is described as follows: APR_HepG2_MitoMass_72hr: Apredica 72-hour HepG2 Assay for Mitochondrial Mass (AID 2282924).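 Note: MitoTracker Red CMXRos stain intensity per cell imaged as mitochondrial mass.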 The following applies: high-content imaging, actives raise or lower the signal. The gist of the method:
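Readout is imaged MitoTracker Red (250 nM, 30 min, pre-fixation) signal, fitted bidirectionally against DMSO baseline. Human HepG2 liver cells received compound 0.39–200 uM in duplicate for 72 hr, final DMSO 0.5%.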

Test [19] can be described thus: APR_HepG2_p53Act_24hr: Apredica 24-hour HepG2 Assay for p53 Activation (AID 2282913).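 Note: p53 protein immunofluorescence averaged per cell in HepG2 with Hoechst nuclei.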 The following applies: high-content imaging, actives raise or lower the signal. The gist of the method:
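HepG2 cells exposed 24 h to compounds at 0.39–200 uM in duplicate, 0.5% v/v DMSO final; fixed, permeabilized, stained with anti-p53 antibody and Hoechst 33342; fluorescence imaging; bidirectional curve fit versus DMSO.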

Test [20] can be described thus: APR_HepG2_p53Act_72hr: Apredica 72-hour HepG2 Assay for p53 Activation (AID 2282923).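 Note: average cellular p53 protein immunofluorescence intensity in HepG2 cells.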 The following applies: high-content imaging, actives raise or lower the signal. A digest of the protocol:
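After 72 h with compound (ten points, 0.39 to 200 uM, final DMSO 0.5% v/v), fixed HepG2 cells were labelled with sheep anti-p53 and Hoechst 33342 and imaged; gain or loss versus DMSO scored.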

Molecules are shown by their SMILES. Several values for one entry are separate records, joined by “and”; a condition that tells them apart may be missing. Equal entries are not always repeated. Records with an inconclusive call do not appear. Activity calls are given as the source filed them. Rule for the calls, unless noted: active = hit-call score of the fitted dose curve at least 0.9, where 1 is the maximum; inactive = score below 0.9.

As usually defined, the AC50 is the midpoint of the concentration-response curve, whichever way the signal moves. Consider `O=C(O)c1ccccc1C(c1ccc(O)cc1)c1ccc(O)cc1`, for which the outcome in test [1], in test [2], in test [3], in [4], in [5] and in [6] was inactive. The result in [7], in test [8], in [11], in [12], in test [13] and in test [14] was inactive. For the same compound, the result in test [15], in test [16], in [17] and in test [18] was inactive. The concentration at half-maximal activity (AC50) in [9] was 100 µM (active); in [10], 80.2 µM (active).

In the case of `CC(O)CO` (centres undefined), the result in [1], in [2], in test [3], in test [4], in [5] and in test [6] was inactive. The compound was classed as inactive in test [7], in test [8], in [19], in test [9], in [10] and in test [11]. In addition, the compound was classed as inactive in test [12], in test [13], in test [14], in test [15], in test [16] and in test [20]. The compound was called inactive in [18].

As for `NC(=O)N(O)[C@@H]1C=C[C@H](Oc2cccc(Oc3ccc(F)cc3)c2)C1`, the outcome in test [1], in [2], in [3], in test [6], in [8] and in test [9] was inactive. The compound was classed as inactive in [11], in [12], in test [14], in test [16], in test [20] and in test [18]. The AC50 in [4] was 107 µM (active); in [5] it was 93 µM (active); in test [7] it was 32.9 µM (active); in test [19] it was 105 µM (active); in test [10], 94.7 µM (active); in test [13] it was 85.4 µM (active). Also, the half-maximal activity concentration (AC50) in [15] is 103 µM (active).

Turning to `CCCCCCCCCCCCCCCS(=O)(=O)Oc1ccccc1`, the compound was called inactive in test [1], in test [2], in [3], in test [4], in test [5] and in [6]. Further, the compound was called inactive in test [7], in [8], in [19], in test [9], in [10] and in test [11]. The result in test [12], in test [13], in test [14], in test [15], in [16] and in [20] was inactive. Further, the compound was classed as inactive in test [18].

Consider `CC#C[C@]1(O)CC[C@H]2[C@@H]3CCC4=CC(=O)CCC4=C3[C@@H](c3ccc(N(C)C)cc3)C[C@@]21C`, for which the concentration at half-maximal activity (AC50) in [1] was 132 nM (active) and 56 nM (active) and 36.7 nM (active). Besides, the result in [2], in test [3], in test [4], in test [5], in [6] and in test [7] was inactive. Moreover, the result in [8], in test [19], in test [9], in [10], in test [11] and in [12] was inactive. Further, the outcome in [13], in [14], in [15], in test [16], in test [20] and in test [18] was inactive.

Source of the values: PubChem BioAssay (EPA / NIEHS).
